Results on 68 compounds are retold here after paper PMC4552634, “A New Set of Chemical Starting Points with Plasmodium falciparum Transmission-Blocking Potential for Antimalarial Drug Discovery” (PLoS ONE, 2015).

Hit rate of the full screen: of about 13,000 compounds, about 3,200 (25%) showed an effect of 50% or more. This is one part of the list.

In the assay the test system is P. falciparum stage V gametocytes. The arrangement: BacTiter-Glo ATP luminescence viability of purified stage V gametocytes in 384-well plates, per cent inhibition versus DMSO. The following applies: 48 h, 5 µM; inhibitor.
As for `O=C(Nc1cccc(Cl)c1Cl)NC1CCN(Cc2cccc(O)c2)CC1` [TCMDC-136485], the % Inhibition (in general, the drop in the measured response relative to a control, in per cent) is on record as -12.42%.

As to `O=C(/C=C/c1cccc(Cl)c1)Nc1ccc2nc(CN3CCCC3)ccc2c1` [TCMDC-135628], the “% Inhibition” value is listed as -49.28%.

For the compound `CC(C)CCNCc1c(O)ccc2ccccc12` [TCMDC-137596], the “% Inhibition” value came out at 6.02%.

As to `OCCOCn1cnc2cnc(N[C@H]3OC[C@H](O)[C@@H](O)[C@@H]3O)nc21` [TCMDC-138106], the “% Inhibition” value is listed as 14.1%.

As to `Cc1ccc(/C=C/C(=O)NC2CCC(N3CCC(c4ccccc4C)CC3)CC2)cc1F` (centres unmarked) [TCMDC-133514], the “% Inhibition” value was -74.34%.

On to `Cc1cccc2[nH]c(-c3cccc(-c4ccc(NC(=O)NC(C)C)cc4)c3)nc12` [TCMDC-133251], for which the “% Inhibition” value is recorded as -14.46%.

With `CC(=O)Nc1ccc(OCCN(CC(C)(C)C)c2ccc(C#N)c(C(F)(F)F)c2)c(Cl)c1` [TCMDC-132786], the “% Inhibition” value is 66.46%.

As for `N#Cc1cccc(NC(=O)C2=C(CCc3ccc4c(c3)OCO4)NC(=O)NC2c2cccc(C#N)c2)c1` (centres unmarked) [TCMDC-136054], the “% Inhibition” value was 65.54%.

On to `CCNc1cc(C(=O)N[C@@H](Cc2ccccc2)[C@H](O)CNC2(C(C)C)CCC2)cc(N2CCCCS2(=O)=O)c1` [TCMDC-135375], for which the “% Inhibition” value came out at 21.07%.

For `Cc1cccc2nc(-c3ccc(-c4ccc(CN5CCCC(O)C5)cc4)s3)[nH]c12.O=C(O)C(F)(F)F` (stereo not drawn) [TCMDC-133827], the “% Inhibition” value is given as -10.01%.

For `Cc1cnc(NCCc2ccc(F)cc2)nc1N[C@@H](CC(C)C)C(=O)Nc1ccccc1` [TCMDC-134851], the “% Inhibition” value was -15.21%.

Consider `Cc1ccc(-c2cnc(N)c3cc(-c4ccnc(N)n4)ccc23)cc1` [TCMDC-134544], for which the “% Inhibition” value was 25.6%.

In the case of `CC(C)(C)OC(=O)NCc1ccc(Nc2nnc(-c3ccc(OCC(=O)NC[C@@H]4CC[C@H]5C[C@@H]4C5(C)C)c([N+](=O)[O-])c3)o2)cc1` [TCMDC-135039], the “% Inhibition” value was found to be 110.7%.

On to `N=C(N)c1ccc(NCc2cccc(C(=O)O)c2)cc1` [TCMDC-136136], for which the “% Inhibition” value is -78.43%.

On to `O=C(/C=C/c1ccc(Cl)cc1)NCCCCCN1CCC(c2c[nH]c3ccccc23)CC1` [TCMDC-139234], for which the “% Inhibition” value stood at 97.27%.

In the case of `Cc1cc(-c2nc3ccc(C(=N)N)cc3[nH]2)c(C)cc1-c1nc2ccc(C(=N)N)cc2[nH]1` [TCMDC-137798], the “% Inhibition” value was 92.7%.

With `CC(C)CN1C(=O)c2ccccc2C(C(=O)Nc2cccc(C#N)c2)C1c1cccs1` (centres unmarked) [TCMDC-124758], the “% Inhibition” value is 44.13%.

Regarding `CS(=O)(=O)c1cc2c(Nc3ccc(N4CCOCC4)cc3)c(C(N)=O)cnc2cc1Br.Cl` [TCMDC-135826], the “% Inhibition” value stood at 40.37%.

On to `Cc1ccc2ncc(Cl)c(CCN3CCC(NCc4ccc5c(n4)NC(=O)CS5)CC3)c2n1` [TCMDC-141963], for which the “% Inhibition” value is reported as 7.636%.

Turning to `CO/C(=C\C=C\c1cc2cc(Cl)c(Cl)cc2[nH]1)C(=O)Nc1ccc(NCCN(C)C)nc1` [TCMDC-139073], the “% Inhibition” value is given as -22.07%.

Regarding `Cc1cc2nc(-c3ccc(/C=C/C(=O)NCCc4ccccc4)cc3)[nH]c2cc1C` [TCMDC-140438], the “% Inhibition” value is reported as -13.04%.

As to `COc1cc2c(cc1C(F)(F)F)N(C(=O)Nc1cc(F)cc(-c3cccnn3)c1)CC2` [TCMDC-139045], the “% Inhibition” value is -0.3523%.

For the compound `CCOc1ccc(C(Cc2ccccc2)NC(=O)c2cccnc2)cc1OCC` (centres unmarked) [TCMDC-124519], the “% Inhibition” value is given as 50.66%.

Take `N#Cc1ccc(NC2(C(=O)N3CCN(c4cccc(Cl)c4)CC3)CC2)c2ccccc12` [TCMDC-136618]: the “% Inhibition” value is reported as -25.2%.

As for `Cc1[nH]c(C)c(-c2ccc(-c3ccc(F)cc3)cc2)c(=O)c1Br` [TCMDC-137421], the “% Inhibition” value is reported as 28.52%.

As for `O=C(N[C@@H](Cc1ccccc1)[C@H](O)CNCCC(F)(F)F)c1cccc(CCC2CC2)c1` [TCMDC-136611], the “% Inhibition” value is on record as -3.968%.

On to `O=C(Nc1ccccc1O)C1CCN(c2ncnc3cc(-c4ccc(F)cc4)sc23)CC1` [TCMDC-124822], for which the “% Inhibition” value is recorded as -65.25%.

Turning to `NC(=O)c1cc2nc(Nc3ccc(F)cc3)nc(Nc3ccc(S(N)(=O)=O)cc3)c2[nH]1` [TCMDC-137043], the “% Inhibition” value was found to be -45.2%.

In the case of `O=C(Nc1ccc(N2CCN(Cc3ccccc3Cl)CC2)cc1)c1ccc([N+](=O)[O-])o1` [TCMDC-125230], the “% Inhibition” value is given as 2.358%.

As to `Cc1nc(N)nc(N)c1Oc1cccc(Cl)c1` [TCMDC-137376], the “% Inhibition” value was found to be -5.588%.

Regarding `O=C(NCCc1ccccc1F)c1cc(Br)cc(N2CCN(c3ccncc3)CC2)c1` [TCMDC-135147], the “% Inhibition” value was -5.133%.

As to `COc1ccc2c(c1C1CCN(CCCCNC(=O)c3ccc(-c4ccc(Cl)cn4)cc3)CC1)CCCC2` [TCMDC-138576], the “% Inhibition” value was found to be -10.77%.

Turning to `Cc1cc(N2CCCC2)nc(Nc2ccc(NC(=O)c3ccccc3C)cc2)n1` [TCMDC-124711], the “% Inhibition” value came to -8.542%.

For `Cc1cc(N2CCN(C(=O)OC(C)(C)C)CC2)ccc1N` [TCMDC-125886], the “% Inhibition” value worked out at -87.61%.

`Nc1c(Cl)cc(C(O)CNCCCCCOCCCc2ccc3ncccc3c2)cc1Cl` (stereo not drawn) [TCMDC-132087]: the “% Inhibition” value is listed as 57.03%.

For `OCC1CCN(Cc2ccc(-c3cccc(-c4nc5ccccc5[nH]4)c3)cc2)CC1` [TCMDC-132552], the “% Inhibition” value is given as 86.93%.

Take `OCCN1CCN(C(=S)Nc2ccccc2)CC1` [TCMDC-123846]: the “% Inhibition” value was -8.492%.

Consider `CCN(CC)CCn1c2ccccc2c2ccc(C(=O)Nc3ccc4sc(C)nc4c3)cc21` [TCMDC-135280], for which the “% Inhibition” value is -1.763%.

Turning to `COc1cccc(-c2cccc(NC(=O)C3CCN(Cc4ccc(O)cc4)CC3)c2)c1` [TCMDC-124692], the “% Inhibition” value is given as 72.66%.

`Cc1cc(-c2ccc3c(c2)CC[C@@H](N[C@@H](C)c2ccccc2)C3)cnc1N` [TCMDC-138130]: the “% Inhibition” value is listed as 26.54%.

For the compound `CCOc1ccc2nc(C)cc(NN=Cc3ccc(Cl)cc3)c2c1` [TCMDC-142091], the “% Inhibition” value is 100.1%.

Consider `CN(C)c1ccc(NC2=NC(C)(C)N=C(N)N2)cc1` [TCMDC-124346], for which the “% Inhibition” value is listed as 7.678%.

On to `Cc1cc(N(C)CCN(C)C)nc(Nc2ccc(Cl)cc2)n1` [TCMDC-137008], for which the “% Inhibition” value is given as 22.54%.

In the case of `O=C(NC1CCN(CC2(c3ccccc3F)CCCC2)CC1)c1ccn[nH]1` [TCMDC-124837], the “% Inhibition” value is listed as 65.27%.

Take `CCCCCSc1cc(O)c(C(CNC)C(C)C)cc1OC` (centres unmarked) [TCMDC-125495]: the “% Inhibition” value is given as -82.86%.

Turning to `Cc1ccccc1CNc1nccc(NCCC(=O)Nc2ccccc2)n1` [TCMDC-134913], the “% Inhibition” value is 50.88%.

Take `Nc1c(Cl)cc(C(O)CNCCCCCOCCc2ccccc2)cc1C(F)(F)F` (stereo not drawn) [TCMDC-132081]: the “% Inhibition” value was found to be 12.69%.

For `CC1(CCCCN2CCC(c3c[nH]c4cnccc34)CC2)C(=O)Nc2cccc(Cl)c21` (stereo not drawn) [TCMDC-141177], the “% Inhibition” value was 63.64%.

Consider `O=C(NCc1ccc(Cl)c(Cl)c1)c1cc(CNC2CCNCC2)ccc1O` [TCMDC-140774], for which the “% Inhibition” value is listed as 49.2%.

As for `Cc1nc(N)nc(N)c1CCCOc1cccc(Cl)c1` [TCMDC-138067], the “% Inhibition” value is -4.32%.

On to `NC(=O)c1c(Cl)nc2ccccc2c1Cl` [TCMDC-131373], for which the “% Inhibition” value came out at -0.4742%.

Turning to `O=C(Nc1cccc(-c2ccc(-c3nc4ccc(C(F)(F)F)cc4[nH]3)cc2)c1)c1cccnc1` [TCMDC-136930], the “% Inhibition” value is 51.27%.

For the compound `CCCNC(=O)C1Cc2cc(OC)c(OC)cc2C2(N1)C(=O)N(Cc1cccc(OC)c1)c1ccccc12` (centres unmarked) [TCMDC-141464], the “% Inhibition” value is on record as 26.41%.

Regarding `OC(CNc1ccnc(Nc2ccc(Cl)cc2)n1)c1cccc(C(F)(F)F)c1` (stereo not drawn) [TCMDC-136587], the “% Inhibition” value came to 30.58%.

With `COc1cc(CN2CCC(C(=O)Nc3ccc(-c4cccc(C)c4)cc3)CC2)ccc1O` [TCMDC-124633], the “% Inhibition” value worked out at 46.38%.

With `FC(F)(F)c1ccc2nc(-c3cccc(-c4cccc(CNCCc5ccncc5)c4)c3)[nH]c2c1` [TCMDC-132847], the “% Inhibition” value stood at 78.26%.

Regarding `O=C(O)C(F)(F)F.c1ccc(-c2ccc(CNCc3ccc(-c4cccc(-c5nc6ccccc6[nH]5)c4)cc3)s2)nc1` [TCMDC-132571], the “% Inhibition” value is on record as 17.42%.

Take `COc1cc(OC)c(NC(=O)C2c3ccccc3C(=O)N(CC(C)C)C2c2cccs2)cc1Cl` (stereo not drawn) [TCMDC-124760]: the “% Inhibition” value came out at 55.1%.

On to `CNc1ccc(CNCc2cccc(-c3ccc(-c4nc5ccccc5[nH]4)s3)c2)cc1.O=C(O)C(F)(F)F` [TCMDC-132977], for which the “% Inhibition” value came out at -37.37%.

On to `Cc1[nH]c(C)c(-c2ccc(OCCCc3ccccn3)cc2)c(=O)c1Br` [TCMDC-135795], for which the “% Inhibition” value came to 65.53%.

Regarding `COc1ccc2nccc([C@@H](O)CN3CCC(NC(=O)/C=C/c4cc([N+](=O)[O-])ccc4OC)CC3)c2c1` [TCMDC-141044], the “% Inhibition” value is -26.66%.

Consider `CS(=O)(=O)Cc1ccc(Nc2nccc(NC3CCN(c4nccc(C(F)(F)F)n4)CC3)n2)cc1` [TCMDC-134397], for which the “% Inhibition” value was 7.117%.

As to `CCCC[C@@H](C(=O)NCc1ccccc1C(F)(F)F)N1C(=O)CCC1C(=O)Nc1ccc([N+](=O)[O-])cc1` (some centres unmarked) [TCMDC-141409], the “% Inhibition” value amounted to 20.34%.

`O=c1c2c([nH]c3cc(Cl)ccc13)CCCC2` [TCMDC-123504]: the “% Inhibition” value turned out to be 42.94%.

Turning to `COc1cc(C2Nc3ccc4ccccc4c3C3=C2C(=O)CC(C)(C)C3)ccc1Oc1ccc([N+](=O)[O-])cc1C#N` (stereo not drawn) [TCMDC-125717], the “% Inhibition” value was 30.01%.

For `CC[C@H]1CN2CC[C@@H]1C[C@H]2[C@H](O)c1cc(N2CCCC(C)(C)C2)nc2ccc(OC)cc12` [TCMDC-141423], the “% Inhibition” value stood at 67.35%.

On to `COc1ccc(CNCc2ccc(-c3cccc(-c4nc5ccc(F)cc5[nH]4)c3)cc2)cc1` [TCMDC-132721], for which the “% Inhibition” value was determined as -29.84%.

As for `CCc1c(CCNCCCCCCNC(C)(C)Cc2ccc3c(c2CC)OCO3)ccc(OC)c1OC` [TCMDC-132055], the “% Inhibition” value is 110.7%.
